Results: PubChem BioAssay AID372 (MTDP, 2006)
Among all 100,000 compounds or so, about 770 (0.77%) were called active. Cut-off read from the data, not from the text of the source: active = inhibition above about 50%; inactive = the rest. The sample as a whole holds a higher share of actives than the screen did.

These molecules were tested against Gag-Pol polyprotein (Human immunodeficiency virus type 1 group M subtype B (isolate HXB2)) (UniProt P04585) (assay: RNase H inhibition, HIV 1 Gag Pol polyprotein, FRET biochemical assay, screening (AID 372)). Details: HIV-1 RT RNase H, FRET RNA/DNA substrate fluorescence; at 10 µM; stronger effect = higher value.

Row | SMILES | inhibition
1 | N#C/C(=C/c1ccc(-c2ccccc2[N+](=O)[O-])o1)C(=O)NCc1ccccc1 | 27% (inactive)
2 | S=C(NCc1ccccc1)N/N=C/c1cccc(OCc2ccccc2)c1 | 12% (inactive)
3 | CCN1C(=O)/C(=C\c2ccc(O)cc2O)SC1=S | 70% (active)
4 | COc1cccc(N/C=C(\C#N)c2nc(-c3ccc(O)c(OC)c3)cs2)c1 | 13% (inactive)
5 | O=C(N/N=C/c1cc(Cl)cc([N+](=O)[O-])c1O)/C(=C/C=C/c1ccccc1)NC(=O)c1ccccc1 | 19% (inactive)
6 | COC(=O)C1=C(C)N=c2s/c(=C\c3ccccc3F)c(=O)n2C1c1ccc(OC)cc1 (stereo not drawn) | 11% (inactive)
7 | COc1ccc(S(=O)(=O)N(Cc2ccccc2)c2ccccc2C(=O)NC(C)c2ccccc2)cc1 (stereo not drawn) | 26% (inactive)
8 | COc1ccc(-n2nc3cc(C)c(N)cc3n2)cc1 | 22% (inactive)
9 | Cc1sc(NC(=O)c2ccccc2C(=O)O)c(C#N)c1C | 3% (inactive)
10 | N#C/C(=C\C=C\c1ccccc1[N+](=O)[O-])c1nc(-c2cc3cc([N+](=O)[O-])ccc3oc2=O)cs1 | 6% (inactive)
11 | COc1ccc(OC)c(/C=C/C(=O)c2c(-c3ccccc3)c3cc(Cl)ccc3[nH]c2=O)c1 | 50% (active)
12 | Cc1ccc2oc(-c3ccc(C)c(NC(=O)COc4ccccc4C)c3)nc2c1 | 44% (inactive)
13 | CCc1ccc(C(=O)CSC2=C(C#N)C(c3ccc(Br)cc3)C(C(C)=O)=C(C)N2)cc1 (stereo not drawn) | 26% (inactive)
14 | CCCCn1c(O)c(/C=C2\C=Nc3ccccc32)c(=O)[nH]c1=O | 25% (inactive)
15 | N#C/C(=C/c1ccccc1OCc1ccccc1F)c1ccc([N+](=O)[O-])cc1 | 54% (active)
16 | CCCOC(=O)C1=C(C)NC2=C(C(=O)CC(c3ccccc3)C2)C1c1ccccc1Br (stereo not drawn) | 58% (active)
17 | Cc1cccc(CSCc2nnc(NC(=O)Nc3ccc(Cl)cc3Cl)s2)c1 | 53% (active)
18 | COc1ccc(OC)c(NC(=O)CN(CCc2ccccc2)S(=O)(=O)c2ccccc2)c1 | 15% (inactive)
19 | O=C(COc1ccc2ccccc2c1)Nc1ccccc1C(=O)Nc1ccccc1 | 54% (active)
20 | CC(=O)Nc1ccc(NC(=S)NC(=O)c2cccc(Br)c2)cc1 | 0% (inactive)
21 | Cc1ccccc1N=Cc1c(O)n(Cc2ccccc2)c(=O)[nH]c1=O | 57% (active)

Row | SMILES | inhibition
22 | CC1(C)NC(=O)N(CC(O)COc2cccc(OCC(O)CN3C(=O)NC(C)(C)C3=O)c2)C1=O (stereo not drawn) | 11% (inactive)
23 | Cc1ccc(N=Cc2c(O)n(C3CCCCC3)c(=O)n(C3CCCCC3)c2=O)cc1C | 6% (inactive)
24 | CCCOc1cc(C)cc2oc(=O)c(Cc3ccccc3)c(C)c12 | 56% (active)
25 | Cc1sc2nc(-c3ccccc3)[nH]c(=O)c2c1C | 10% (inactive)
26 | N#C/C(=C\c1cccc([N+](=O)[O-])c1)c1nc(-c2cccc([N+](=O)[O-])c2)cs1 | 6% (inactive)
27 | COc1ccc(C(=O)NC(=S)Nc2ccc3oc(-c4ccccc4C)nc3c2)cc1Cl | 25% (inactive)
28 | COc1ccc(-c2noc(-c3cccc(I)c3)n2)cc1 | 22% (inactive)
29 | CCC(c1ccccc1)c1nnc(NC(=O)Nc2ccc(Cl)cc2Cl)s1 (stereo not drawn) | 12% (inactive)
30 | O=[N+]([O-])c1ccccc1S(=O)(=O)Nc1ccc(S(=O)(=O)N2CCOCC2)cc1 | 51% (active)
31 | CC1CCc2c(sc(N)c2C#N)C1 (stereo not drawn) | 57% (active)
32 | COc1ccc(S(=O)(=O)n2nnc3ccccc32)cc1OC | 2% (inactive)
33 | CCOc1ccc(NC(=O)CN(c2ccc(Br)cc2)S(=O)(=O)c2ccccc2)cc1 | 17% (inactive)
34 | CC1(C)C(c2ccccc2)=NC(c2ccccc2F)=[N+]1[O-] | 0% (inactive)
35 | COC(=O)c1sc(NC(=O)C2CC3CCC2C3)c(C(N)=O)c1C (stereo not drawn) | 11% (inactive)
36 | Cc1ccc2nc(NNC(=O)CCC(=O)O)nc(-c3ccccc3)c2c1 | 15% (inactive)
37 | O=C(Nc1c(Cl)cccc1Cl)c1ccccc1 | 7% (inactive)
38 | Cc1[nH]n(-c2ccccc2)c(=O)c1N=Nc1ccccc1Br | 5% (inactive)
39 | CC1=C(C(=O)OCc2ccccc2)C(c2ccccc2Br)C2=C(CC(c3ccccc3)CC2=O)N1 (stereo not drawn) | 32% (inactive)
40 | COc1ccc(-c2cc(-c3ccccc3)nc(-c3ccc(C)o3)c2)cc1 | 16% (inactive)
41 | COc1ccc(S(=O)(=O)N(CCc2ccccc2)CC(=O)NCC2CCCO2)cc1 (stereo not drawn) | 2% (inactive)
42 | Cc1cccc(/C=C2\C(=O)NC(=O)N(c3cccc(Br)c3)C2=O)c1 | 10% (inactive)

Row | SMILES | inhibition
43 | COc1cc(/C=C2\SC(=S)NC2=O)ccc1OS(=O)(=O)c1ccc(C)cc1 | 24% (inactive)
44 | CCOc1ccc(N(CC(=O)NCCSCc2ccc(Cl)cc2)S(C)(=O)=O)cc1 | 22% (inactive)
45 | O=C1c2ccccc2NC(c2ccccc2F)N1c1ccc(Cl)cc1 (stereo not drawn) | 5% (inactive)
46 | O=C(NC(=S)Nc1ccc(F)c([N+](=O)[O-])c1)c1cccc(Cl)c1 | 22% (inactive)
47 | O/N=C1\CCCc2c1nc(-c1ccc(F)cc1)n2O | 0% (inactive)
48 | O=C1NC(=S)NC(=O)C1=Cc1cccc(OC(=O)c2ccc(Cl)cc2)c1 | 30% (inactive)
49 | CN1CCN(/N=C/c2ccc([N+](=O)[O-])s2)CC1 | 6% (inactive)
50 | COc1cc(-c2nc3sc4c(c3c(=O)[nH]2)CCCC4)ccc1OCc1cccc(F)c1 | 56% (active)
51 | CCOc1ccc(C(=O)Nc2ccc(-c3nc4cc(C)ccc4o3)cc2)cc1Cl | 12% (inactive)
52 | COc1ccc(/C=N/N(C)c2cc(C)nc(-c3ccccc3O)n2)cc1OC | 18% (inactive)
53 | Cc1ccc(-c2nc(N/N=C/c3ccccc3Cl)c3ccccc3n2)cc1 | 58% (active)
54 | O=C(NCc1ccc(Cl)cc1)c1ccco1 | 0% (inactive)
55 | Cc1cc(C)nc(/N=C(/N)Nc2ccc(C(=O)O)cc2)n1 | 3% (inactive)
56 | O=C(/C=C/c1ccccc1Cl)c1c(-c2ccccc2)c2cc(Cl)ccc2[nH]c1=O | 35% (inactive)
57 | COc1ccc(CNC(=O)CN(Cc2ccccc2)S(=O)(=O)c2ccccc2)cc1 | 10% (inactive)
58 | CCOc1ccc(NC(=S)NC(=O)/C=C/c2ccc(F)cc2)c([N+](=O)[O-])c1 | 84% (active)
59 | Cc1cc(C=O)c(C)n1-c1cccc([N+](=O)[O-])c1 | 6% (inactive)
60 | COc1cc(/C=C2/SC(=S)NC2=O)cc(Cl)c1OS(=O)(=O)c1ccc(C)cc1 | 54% (active)
61 | COc1cc(C(=O)N/C(=C/c2cccc([N+](=O)[O-])c2)C(=O)Nc2ccc(C)cc2)cc(OC)c1OC | 7% (inactive)
62 | COc1ccc(NC(=O)c2c(-c3c(Cl)cccc3Cl)noc2C)c([N+](=O)[O-])c1 | 1% (inactive)
63 | CC(=O)N(C1=C(Cl)C(=O)c2ccccc2C1=O)c1ccc(Cl)cc1 | 32% (inactive)
